This passage reports outcome results from PubChem BioAssay AID1233 (SRMLSC, 2008).

SMILES strings stand for the structures. Potency and affinity values are given separately. Calls of active or inactive are those of the source.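 Rule for the calls: active = a dose-response curve fit returns a half-maximal inhibitory concentration, extrapolated values included; inactive = the fit returns no such concentration.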

This assay concerns the target HMG-CoA reductase [Enterococcus faecalis] (UniProt Q9FD70). In words: class II HMG-CoA reductase inhibition potency – biochemical, Enterococcus faecalis, confirmation (AID 1233).

Consider `Brc1ccc(/C=N/Nc2ncnc3c2cnn3Cc2ccccc2)cc1`, for which the outcome was inactive.
The value for `COc1cc(S(=O)(=O)Nc2ccccc2C)ccc1NC(=O)c1ccncc1` was “inactive”; that for `O=C(NC(NC(=S)Nc1ccccc1C(=O)O)C(Cl)(Cl)Cl)c1ccccc1` (stereo not given) was “inactive”; that for `CNc1cc(N2CCCCCC2)ccc1[N+](=O)[O-]` was “inactive”.
The value for `Cn1c(CSc2nc3ccccc3s2)nc2ccccc21` was “inactive”; that for `CN(C(=O)COc1ncnc2c1cnn2-c1ccccc1)C1CCCCC1` was “inactive”; that for `Cc1cccc(C)c1N1CCN(C(=O)N2CCCCC2)CC1` was “inactive”.
On to `c1ccc(-c2ccnc3nc(N4CCN(c5ccccc5)CC4)nn23)cc1`, for which the call was inactive.
In the case of `O=C(NCc1cccs1)c1cc2c(s1)CS(=O)(=O)C2`, the call was inactive.
The value for `O=C(Nc1ccc(N2CCCCC2)cc1)c1ccc2c(c1)OCCO2` was “inactive”; that for `Cc1ccc(Cl)cc1NC(=O)COC(=O)C12CC3CC(CC(C3)C1)C2` was “inactive”; that for `COc1cc(-c2nnc(SC/C=C/c3ccccc3)n2N)cc(OC)c1OC` was “inactive”.
For the compound `COc1cc(C2NC(=O)NC(c3ccccc3)=C2C(C)=O)cc(Cl)c1OCC(=O)O` (stereo not given), the result was inactive.
With `COc1cc(OC)cc(C(=O)N[C@H](C(=O)OCn2nnc3ccccc3c2=O)C(C)C)c1`, the compound was classed as inactive.
For `CCOC(=O)c1c(NC(=O)CSc2nnc(C)s2)sc2c1CCC(CC)C2` (stereo not given), the call was inactive.
On to `Cc1ccccc1Nc1nnc(SCc2nc3ccccc3c(=O)[nH]2)s1`, for which the compound was classed as inactive.
Regarding `Cc1cccc(NC(=O)CSc2ccc(-c3ccc4c(c3)OCO4)nn2)c1C`, the call was inactive.
On to `CCCCC(c1nnnn1CCOC)N1CCN(CC)CC1` (stereo not given), for which the call was inactive.
For `C=CCN1CCN(C(c2cc(OC)ccc2OC)c2nnnn2CC2CCCO2)CC1` (stereo not given), the result was inactive.
For `Cc1ccccc1Nc1nc(N)nc(CN2CCN(Cc3ccc4c(c3)OCO4)CC2)n1`, the result was inactive.
The value for `CCc1c(C)nc2ncnn2c1NCCc1ccccc1` was “inactive”; that for `CCc1c(C)nc2c(C#N)c(C)[nH]n2c1=O` was “inactive”; that for `CC(C)NC(=S)N=Nc1c(O)[nH]c2ccc(C(C)C)cc12` was “inactive”.
On to `Cc1cc(C)nc(N/N=C2/CCCC/C2=C\c2ccccc2)n1`, for which the result was inactive.
Regarding `C/C(=N\Nc1ccc(C(=O)O)cc1)c1ccc(-n2ccnc2)cc1`, the outcome was inactive.
Regarding `CCOc1ccc(/C=N/NC(=O)CC(=O)Nc2ccc(Cl)c(Cl)c2)cc1`, the compound was called inactive.
Turning to `COc1ccc(-c2c(N)n[nH]c2C)cc1OC`, the result was inactive.
Turning to `COc1ccc(NC(=O)c2ccc3c(c2)n(C)c(=O)n3C)cc1`, the outcome was inactive.
As for `Cc1[nH][nH]c(=O)c1C(c1c(C)[nH][nH]c1=O)c1cn(Cc2ccc(F)cc2)c2ccccc12`, the outcome was inactive.
Turning to `CCNC(=O)NC(=O)C(C)OC(=O)c1ccc(-n2nc(SC)sc2=S)cc1` (stereo not given), the result was inactive.
On to `O=[N+]([O-])c1ccc(N/N=C/c2ccc(O)c(O)c2O)c(S(=O)(=O)N2CCOCC2)c1`, for which the call was inactive.
Turning to `COc1ccc(CNC(=O)COC(=O)[C@H](Cc2c[nH]c3ccccc23)NC(=O)c2cccs2)cc1`, the call was inactive.
Consider `COc1ccccc1C(=O)NNC(=O)c1ccc(NC(=O)c2ccccc2)cc1`, for which the outcome was inactive.
Consider `Cc1cccc(OCC(=O)NNC(=O)CCc2ccccc2)c1`, for which the compound was called inactive.
For the compound `Cn1c(=O)c(C(=O)CSc2ccccc2)c(N)n(Cc2ccccc2)c1=O`, the compound was called inactive.
Under `Clc1cccc(CN2CCC(Cc3ccccc3)CC2)c1` stands “inactive”; under `Cc1ccc(SC(=O)COc2ccc(C)c(C)c2)cc1`, “inactive”.
With `COC(=O)CC1COc2ccccc2N1C(=O)c1ccc(Br)cc1` (stereo not given), the compound was classed as inactive.
The value for `Cn1nnnc1SCC(=O)c1ccc(Br)s1` was “inactive”; that for `O=C1CC(c2ccccc2)CC2=C1CN(C1CCCCC1)CN2` (stereo not given) was “inactive”; that for `Cc1ccc(C(=O)CC2(O)C(=O)N(C)c3ccccc32)s1` (stereo not given) was “inactive”.
In the case of `O=C(CC(=O)NN=C1CCCCCC1)NCc1cccnc1`, the compound was classed as inactive.
Turning to `Cc1ccccc1NC(=O)Cn1nnc(S(=O)(=O)c2ccc(C(C)(C)C)cc2)c1N`, the result was inactive.
In the case of `COc1ccc(CSc2nnnn2C)cc1[N+](=O)[O-]`, the compound was classed as inactive.
With `Cc1ccc(S(=O)(=O)CCC(=O)NCCN2C(=O)S/C(=C\c3ccccc3)C2=O)cc1`, the outcome was inactive.
With `COC(=O)C1=C(C)NC(C)=C(C(=O)OC)C1C1CC=CCC1` (stereo not given), the result was inactive.
As to `O=C(N/N=C/c1ccc2c(c1)OCO2)c1ccc(NS(=O)(=O)c2cccs2)cc1`, the compound was classed as inactive.
Take `O=C(NCCCN1CCOCC1)c1cn(-c2ccccc2)nc1-c1cccs1`: the call was inactive.
Under `CCN1C(=O)/C(=C\C=C\c2ccccc2[N+](=O)[O-])SC1=S` stands “inactive”; under `CC1=C(C)C(=O)C(N2CCOCC2)=CC1=O`, “inactive”; under `O=C(Nc1cccnc1)c1ccc(COc2ccccc2Cl)o1`, “inactive”.
Under `COC(=O)C(C(=O)OC)c1ccc(N)cc1` stands “inactive”; under `O=C(Nc1ccc(N2CCOCC2)c(Cl)c1)c1ccc([N+](=O)[O-])o1`, “inactive”; under `CCN(CC)S(=O)(=O)c1cccc(C(=O)N[C@H](C(=O)Nc2nc3ccccc3s2)C(C)C)c1`, “inactive”.
As for `CCOC(=O)c1sc(NC(=O)CSc2nccc(C)n2)nc1C`, the compound was classed as inactive.
On to `CCCOP(=O)(OCCC)c1nc(-c2ccccc2)oc1NCc1ccccc1`, for which the result was inactive.
For the compound `CCCSc1nnc2n(N)c(=O)c3ccccc3n12`, the outcome was inactive.
As for `Cc1cc(C)cc(-n2c3nc4ccccc4nc3c3c(=O)n(Cc4ccco4)cnc32)c1`, the outcome was inactive.
The value for `Cc1cc(C)c2c(=O)[nH]c(SCC(=O)N(C)C)nc2n1` was “inactive”; that for `CC(C(=O)NC1CCCc2ccccc21)N1CCN(c2ccc(F)cc2)CC1` (stereo not given) was “inactive”.
Regarding `Cc1noc(C)c1CSc1nc2sc(C)c(C)c2c(=O)n1C1CCCC1`, the outcome was inactive.
As for `COc1ccc(-c2nnc(SC(C)C(=O)Nc3ccc4c(c3)OCCO4)o2)cc1` (stereo not given), the result was inactive.
`C=CCn1c(Oc2ccccc2)nc2c1c(=O)n(C)c(=O)n2C`: the outcome was inactive.
On to `CCOC(=O)c1cc2c(ccn2C)n1CC(=O)N1CCN(c2cccc(C(F)(F)F)c2)CC1`, for which the compound was called inactive.
Take `COC(=O)C(C)n1cnc2c(nnn2-c2ccc(OC)cc2)c1=O` (stereo not given): the call was inactive.
Turning to `Cc1[nH][nH]c(=O)c1C(c1c(C)[nH][nH]c1=O)c1cn(Cc2ccc(Cl)c(Cl)c2)c2ccccc12`, the compound was classed as inactive.
The value for `O=C(NCCCn1ccnc1)c1ccc(S(=O)(=O)N2CCOCC2)cc1` was “inactive”; that for `CCSc1nnc(NC(=O)CN2C(=O)C3CC=CCC3C2=O)s1` (stereo not given) was “inactive”; that for `COc1ccc(C(=O)C(C)OC(=O)c2cccc(S(=O)(=O)Nc3cc(Cl)c(OC)cc3OC)c2)cc1` (stereo not given) was “inactive”.
For `COc1ccc(N2CC(C(=O)NCCc3ccc(OC)c(OC)c3)CC2=O)cc1` (stereo not given), the outcome was inactive.
With `O=C(NC(=S)N(CC1CCC1)CC1CCCO1)c1cccc([N+](=O)[O-])c1` (stereo not given), the compound was classed as inactive.
The value for `Cc1cc(C(=O)NN=C2CCCCC2)c2ccccc2n1` was “inactive”; that for `CC(C)OC(=O)NC(C)(C)COC(=O)Nc1cccc(Cl)c1` was “inactive”; that for `COc1ccc(CCNc2ccncn2)cc1` was “inactive”.
Turning to `O=C(Cn1cc(C(=O)C(F)(F)F)c2ccccc21)N1CCOCC1`, the compound was classed as inactive.
The value for `O=c1[nH]ncc2c3ccccc3n(Cc3cccc(Cl)c3)c12` was “inactive”; that for `Cc1ccc(/C=C/S(=O)(=O)NCC(=O)O)cc1` was “inactive”; that for `Cc1cccc(S(=O)(=O)Nc2ccc(-c3cn4ccccc4n3)cc2)c1` was “inactive”.
Consider `C=CCn1c(C)c(C(C)=O)c(N2CCCC2)nc1=S`, for which the compound was classed as inactive.
Turning to `Cc1ccccc1-c1oc(C)c(C)[n+]1[O-]`, the compound was classed as inactive.
`CN(CCO)c1cc(NCCCN2CCC(Cc3ccccc3)CC2)c2nonc2c1[N+](=O)[O-]`: the compound was classed as inactive.
Consider `CC(=O)C1=C(O)C(=O)N(C)C1c1ccccc1F` (stereo not given), for which the compound was called inactive.
As to `COc1ccc(NC(=O)N(Cc2cc3ccc(OC)cc3[nH]c2=O)CC2CCCO2)cc1` (stereo not given), the outcome was inactive.
With `CC(=O)NCCn1c(SCc2cc(=O)n3cc(Cl)ccc3n2)nc2ccccc2c1=O`, the compound was called inactive.
With `CCC(Sc1ccccn1)C(=O)Nc1cccc([N+](=O)[O-])c1` (stereo not given), the compound was classed as inactive.
Take `CC(C)(C)C(=O)N1CCC[C@H]1C(O)(c1ccccc1)c1ccccc1`: the outcome was inactive.
Consider `CCOC(=O)Cc1csc(NC(=O)COc2cccc(C)c2)n1`, for which the outcome was inactive.
On to `CCOc1ccc(-c2[nH]ncc2Oc2ccccc2OCC)c(O)c1`, for which the call was inactive.
As to `Cc1ccc(Cc2cncc(O)c2)cc1S(=O)(=O)O`, the compound was classed as inactive.
For the compound `O=C(CNC(=O)c1ccc(S(=O)(=O)N2CCCC2)cc1)N/N=C/c1ccc(Cl)cc1`, the outcome was inactive.
`COC(=O)C1=C(CSc2nc3c(cc2C#N)CN(C)CC3)OC(N)=C(C#N)C1c1ccc(F)cc1` (stereo not given): the outcome was inactive.
For `CCOC(=O)C1=C(COc2ccc(F)cc2Cl)NC(=O)NC1c1cc(C)ccc1C` (stereo not given), the compound was called inactive.
As to `O=C(Nc1ccc(Oc2ccccc2)cc1)c1ccc(Cn2c(=O)[nH]c3ccsc3c2=O)cc1`, the outcome was inactive.
As to `COCCOC(=O)c1c(NC(=O)CN2CCOCC2)sc(C(N)=O)c1C`, the compound was classed as inactive.
Turning to `CCOC(=O)/C(C#N)=C/c1ccc(SC)cc1`, the compound was called inactive.
The value for `Cc1cccnc1NC(=O)Cn1nc([N+](=O)[O-])cc1C` was “inactive”; that for `COc1cc(OC)c(C(=O)NC2CC(C)(C)NC(C)(C)C2)cc1OC` was “inactive”; that for `CCCCCCCCNC(=S)NCCN1CCCCC1` was “inactive”.
For `COc1cc(Cn2c(=O)oc3ccc(C)cc32)ccc1OC(C)C`, the outcome was inactive.
As for `Cc1ccc(S(=O)(=O)N(C)Cc2ccc(-c3nnco3)cc2)cc1`, the compound was classed as inactive.
Under `C#CCn1c(-c2cccs2)nc2ccccc21` stands “inactive”; under `O=C(COCc1nc2ccccc2c(=O)[nH]1)NCC1CCCCC1`, “inactive”; under `COc1ccc(/C=C/C(=O)NC(=S)NNC(=O)c2cccnc2)cc1OC`, “inactive”.
As for `O=C(Cc1ccccc1)Nc1ccccc1CO`, the compound was called inactive.
Take `CCN(CC)CCOc1nc(C)nc2c1oc1ccccc12`: the compound was called inactive.
In the case of `O=C(O)C(Cc1ccccc1)N1C(=O)C2CCCCC2C1=O` (stereo not given), the call was inactive.
Turning to `CN(C)CCCNC(=O)c1cc(C(=O)C2CCCCC2)c[nH]1`, the compound was classed as inactive.
Take `COc1ccc(N2C(=O)C(CN3CCCCC3)C2c2ccccc2)cc1` (stereo not given): the compound was called inactive.
With `CN(C)c1ccc(N=C/C=C2\N(C)c3ccccc3C2(C)C)cc1`, the outcome was inactive.
`COc1ccc(C(=O)NCCc2nnc(SCC(=O)Nc3ccccc3F)n2C)cc1`: the call was inactive.
